Screening results deposited in PubChem BioAssay by National Center for Advancing Translational Sciences (NCATS).
Sampled rows, rich in hits. Any-hit rate of the full collection: about 1.1%.
Glioma ERSR ind: inducers of ER stress response in human glioma cells | U87-MG GRP78 promoter luciferase reporter, 16 h | Potency, µM, for the others: top-dose activation, usual class: activators | 0.02% of 420,000 active | AID 602332; note: series mostly up to about 76 µM; % of control where 0% means no effect; nearly all actives have a fitted effect of over 35% in size
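Stably transfected U87-MG glioma cells carrying a GRP78-based luciferase sensor; 16 h compound incubation. Luminescence end-point read 10 min after Bright-Glo addition at room temperature.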
ALOX12 inh: inhibitors of human 12S-lipoxygenase ALOX12 | P18054 | 1.1% of 580,000 active | Potency, µM (series often up to 108 µM), without a hit: top-dose activity change, negative = inhibition, hits mostly inhibitors | AID 1671190 | purified 12hLO, xylenol orange hydroperoxide absorbance; note: % is set by controls: 0 for no effect and ±100 for the full control effect
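Hydroperoxide product was detected by ferrous iron/xylenol orange as the 573 to 405 nm absorbance ratio. Arachidonic acid at 40 uM (final) was turned over for 30 min at room temperature by 150 nM human 12hLO, pH 7.0 Hepes buffer, after 15 min compound preincubation.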
Chronic BCR inh: blocks chronic active B-cell receptor signaling | ABC-DLBCL IkBa-CBG/CBR reporter, luminescence ratio, 4 h | Potency, µM (highest dose often 46.1 µM), for inactives: at the highest dose activity change, negative = inhibition, usual class: inhibitors | 0.05% of 340,000 active; active = well fitted inhibition curve with a large enough effect in the signal ratio, with a control signal flat, not every such curve was filed as active; inconclusive = small, poorly fitted or top-dose-only effect, or effect the other way, or a change in a side signal; the % refers to the signal ratio;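 note: plate controls were basal doxycycline-induced cells for no effect and cells given 10 µM MG132 for full effect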
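Doxycycline induced both beetle luciferases in TMD8 lymphoma cells; IKK-driven degradation limits the IkappaBalpha-fused green signal, while red luminescence normalises for cell number and nonspecific effects. Compounds tested up to 46 uM, 4 hrs.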
Apoferritin bind: binds horse apoferritin like a general anesthetic. P02791. apoferritin/1-aminoanthracene competitive binding, fluorescence. Potency, µM (titrated, usually from 77.5 µM), inactives show at the highest dose activity change, negative = displacement, actives largely listed as inhibitors. 0.074% of 350,000 active. AID 485281; note: % is set by controls: 0 for no effect and ±100 for the full control effect; nearly all actives have a fitted effect of over 20% in size
Target sequence (P02791 2-175 limits assumed): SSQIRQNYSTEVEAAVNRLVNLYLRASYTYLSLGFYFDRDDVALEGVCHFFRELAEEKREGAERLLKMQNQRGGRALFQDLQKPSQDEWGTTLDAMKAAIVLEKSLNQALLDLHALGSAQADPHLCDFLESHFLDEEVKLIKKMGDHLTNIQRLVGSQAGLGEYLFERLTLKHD
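Concentration-response curves derived by four-parameter Hill fitting of normalized fluorescence, where compounds displaced 1-AMA from 10 uM horse apoferritin following a brief 10 min room-temperature incubation; propofol titration acted as positive control.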
An asterisk follows results filed as active; ? = inconclusive; nt = no result shown; ! = not confirmed by another sample; [ ] = another dose, or the depositor's remark. Unless noted, calls come from the whole dose curve; as a rule, active = well fitted curve in the direction sought with a large enough effect; inconclusive = small, poorly fitted or top-dose-only effect, or another doubt; inactive = no such curve, though single readings can be large; an effect the other way counts as inactive or inconclusive. Potency is the fitted concentration of half-maximal effect.

SMILES | Glioma ERSR ind | ALOX12 inh | Chronic BCR inh | Apoferritin bind
CCOC(=O)C1=C(N)Oc2ccc(Br)cc2[C@@H]1[C@@H](C#N)C(=O)OCC | -10% | 10µM* | nt | nt
Cc1ccc(N2C(=O)CC(Cc3cc(C)cc(C)c3)C2=O)cc1 (configuration not stated) | -3% | 10% | 6% | -17%
Cl/C(=C/c1ccc(Cl)cc1)c1ncc(-c2ccc(Cl)cc2)o1 | nt | 35µM* | nt | nt
Cc1cc(=O)oc2c(C)c3oc(/C(=N/O)c4ccccc4)c(C)c3cc12 | nt | 2% | nt | nt
O=C1OC(c2ccccc2)(c2cc(Br)c(O)c(Br)c2)c2ccccc21 (configuration not stated) | -4% | ? | nt | nt
CCOC(=O)c1cnc(Nc2nc3ccccc3o2)nc1CSc1ncccn1 | -1% | nt | nt | nt
O=C(Nc1nc(-c2ccco2)c(-c2ccco2)s1)c1ccc(F)cc1F | -3% | ? | ? | nt
O=C(Nc1ccc2[nH]c(=O)[nH]c2c1)c1nn(-c2ccc(F)cc2)c2c1CCCC2 | nt | -4% | nt | nt
Cc1nc(-c2ccc(S(=O)(=O)Nc3ccc(C)c(C)c3)cc2)co1 | nt | 31% | nt | nt
Cn1c(COc2cc(Cl)ccc2Cl)n[nH]c1=S | nt | 50µM* | nt | nt
CC(C)n1c(=S)[nH]c2c1c(=O)[nH]c(=O)n2C | -4% | 5µM* | -1% | -6%
Cc1ccc(S(=O)(=O)N/N=C2\C(=O)C3(C)CCC2C3(C)C)cc1 (configuration not stated) | -7% | ? | 4% | -18%
COC(=O)Nc1ccc(CNCc2ccccn2)cc1 | nt | 7% | nt | nt
Clc1cccc(COc2cccc(-n3cnnn3)c2)c1 | nt | -3% | nt | nt
COc1ccc(C(=O)c2nc3c(n2O)CCCC3)cc1OC | -5% | 8.9µM* | -1% | -19%
COc1ccc(S(=O)(=O)N2CC(=O)Nc3ccccc32)cc1Cl | -2% | 6.3µM* | -2% | -1%
CSC1=N/C(=C\c2ccc(Br)o2)C(=O)S1 | -1% | ? | ? | -22%
CCOC(=O)C1=C(c2ccccc2)NC(=S)NC1c1cc([N+](=O)[O-])ccc1OC (configuration not stated) | -4% | 40µM* | 7% | -23%
CCOC(=O)c1cc(-c2ccco2)nc2c1c(C)nn2-c1cccc(Cl)c1 | -2% | 14µM*! | 5% | -7%
N#Cc1ccc(C(=O)/C=C/c2cc3ccccc3nc2N2CCOCC2)cc1 | nt | 11µM* | nt | nt
CNC(=S)N/N=C/c1cn(Cc2c(F)cccc2Cl)c2ccccc12 | -3% | 25µM* | -10% | 57%
NN1C(=O)/C(=C2/Sc3ccccc3N2CCCS(=O)(=O)O)SC1=S | -3% | 14µM* | 2% | 3%
Cc1ccc(C)c(NC(=O)c2nc3ccccc3nc2Cl)c1 | nt | -6% | nt | nt
COc1ccc(-c2nc(-c3cccs3)sc2-c2ccc(OC)cc2)cc1 | nt | -25% | nt | nt
CCCCNC(=S)NCC(c1ccccc1)c1c[nH]c2ccccc12 (configuration not stated) | -5% | 45µM* | ? | -15%
SMILES | Glioma ERSR ind | ALOX12 inh | Chronic BCR inh | Apoferritin bind
Cc1ccc(-n2nc(C)c3c(C(=O)NC4CCN(Cc5ccccc5)CC4)cc(C)nc32)cc1 | nt | 7.1µM* | nt | nt
CC(C)c1ccccc1Cc1cc(C(=O)Nc2ccc(S(=O)(=O)c3ccccc3C(C)(C)C)cc2)c(O)c(O)c1O | nt | 9.7µM* | nt | nt
O=C(/C=C/c1ccccc1Cl)c1ccccc(=O)c1O | -11% | ? | ? | ?
O=C(Nc1ccc2c(c1)CCC2)c1ccc2ccccc2c1 | nt | -40% | nt | nt
CCc1nc2c(OCCC3CCCCC3)cccn2c1N(C)C(=O)C1CC1 | 1% | nt | nt | nt
O=C(CSc1ccc2nnc(-c3cccc(F)c3)n2n1)NCC1CCCO1 (configuration not stated) | -4% | 3.5µM* | ? | -6%
Cc1ccc(S(=O)(=O)N(CC(=O)NCCSCc2ccco2)c2cc(C)ccc2C)cc1 | -3% | 40µM* | nt | nt
CCOC(=O)Oc1ccc2c(=O)c(Oc3ccc(CC)cc3)c(C(F)(F)F)oc2c1 | nt | 2% | nt | nt
Oc1ccc(Br)cc1CNc1cccc2cccnc12 | -3% | 24% | 1% | ?
COCCNC(=O)c1ccc2c(c1)N(C)C(CC(=O)N1CCCOCC1)CO2 (configuration not stated) | nt | -6% | nt | nt
O=C(CC12CC3CC(CC(C3)C1)C2)NC(=S)NCc1ccccc1 | -4% | 28µM* | -1% | -7%
CC(=NNC(=S)N1CCCCC1)c1cccc(C)n1 | -1% | -24% | nt | nt
Cc1sc(NC(=O)C2CCCCC2)c(C#N)c1-c1ccccc1 | 5% | ? | ? | ?
COc1ccc2[nH]c(C(=O)N3CCN4CCS(=O)(=O)N(C5CC5)C(=O)C4C3)cc2c1 (configuration not stated) | nt | 22µM* | nt | nt
CC1CN(CCOc2ccc(Cl)c(Cl)c2)CC(C)O1 (configuration not stated) | 3% | 0.45µM* | ? | -11%
CCCCN(CCCC)c1nc2ccccc2nc1NS(=O)(=O)c1ccc(NC(C)=O)cc1 | -1% | -1% | ? | -15%
CN(C)/C=C/C(=O)c1ccn(S(=O)(=O)c2ccccc2)c1 | 0% | 50µM* | ? | 0%
Cc1ccc(NC(=S)NNS(=O)(=O)c2ccc3ccccc3c2)cc1Cl | -2% | 40µM* | 4% | -5%
CCCc1cc(=O)c2c(O)ccc(OC)c2o1 | -4% | 25µM* | ? | -9%
CC(O)CNc1nc(-c2ccsc2)nc2ccccc12 (configuration not stated) | nt | -5% | nt | nt
Cc1cccc(NC(=S)Nc2cccc(C)n2)n1 | 2% | 0% | ? | 10%
O=C(Oc1ccc(Br)cc1C(=S)N1CCCC1)c1ccccc1Cl | -4% | -6% | -7% | -13%
CCNC(=O)NC(=O)CN(CC)c1cccc(C)c1 | nt | 29% | nt | nt
COc1ccc(Cc2c(-c3cccc(Br)c3)nc3c(C)cc(Br)cn23)c(C)c1 | 0% | ? | nt | nt
C=CCn1c(SCC)nc2sc3c(c2c1=O)CCc1ccccc1-3 | 3% | 21% | 11% | 3%
SMILES | Glioma ERSR ind | ALOX12 inh | Chronic BCR inh | Apoferritin bind
S=C(c1ccc(-c2ccc(Cl)cc2)o1)N1CCCCC1 | 3% | 16µM* | ? | -10%
Cc1ccc(CN(C)C(=O)CN2CCCC2c2ccc3c(c2)OCCO3)cc1 (configuration not stated) | nt | 22% | nt | nt
COc1ccc(-c2nc3c(C)cc(Br)cn3c2CC2CCCCC2)cc1OC | -4% | 7.1µM* | nt | nt
Clc1ccc2nc(-c3cccc(Br)c3)cn2c1 | nt | 13µM* | nt | nt
Nc1nc2c(s1)C(c1cccc(F)c1F)CC(=O)N2 (configuration not stated) | nt | 16µM* | nt | nt
Cc1ccc(COc2ccsc2-c2n[nH]c(=S)n2C)cc1 | -1% | 14µM* | -1% | -10%
O=C(Cn1nc(C(=O)O)c2ccccc2c1=O)Nc1ccc(F)c(F)c1F | nt | -3% | nt | nt
COc1ccc2c(C)c(CC(=O)Nc3cccc(Cl)c3)c(=O)oc2c1C | nt | -14% | nt | nt
O=C(c1ccc(Cl)cc1)c1coc2ccc(O)cc12 | -3% | 248% | -9% | -20%
COc1ccc(CCCc2nnc(SCC(=O)Nc3ccc(C)cc3)o2)cc1C | 1% | 18µM*! | -2% | -6%
